# Test results: PubChem BioAssay (NCI)
# This is part of a sample that, as a whole, favours compounds with a hit. Of some 83,000 tested, about 20% had one in any assay.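 Cell lines were cultured in 96-well plates, exposed to a single compound concentration, and assessed for percent growth 48 hours later.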 Values without a mark were called inactive. Activity calls are given as the source filed them. Rule for the calls: active = growth percent below 10; inactive = the rest.
# Assays:
# Experiment in all cases: NCI-60 one-dose screen, 48 h (100 = growth as untreated, 0 = no growth, -100 = all killed)
# Conditions in all cases: 10 µM unless noted
# SR leukemia = tested on: SR leukemia
# RPMI-8226 leukemia = tested on: RPMI-8226 leukemia
# OVCAR-8 ovarian = tested on: OVCAR-8 ovarian
# OVCAR-5 ovarian = tested on: OVCAR-5 ovarian
# OVCAR-4 ovarian = tested on: OVCAR-4 ovarian
# SK-OV-3 ovarian = tested on: SK-OV-3 ovarian
# IGROV1 ovarian = tested on: IGROV1 ovarian
# OVCAR-3 ovarian = tested on: OVCAR-3 ovarian
# HS 578T breast = tested on: HS 578T breast
# NCI/ADR-RES ovarian = tested on: NCI/ADR-RES ovarian
# T-47D breast = tested on: T-47D breast
# BT-549 breast = tested on: BT-549 breast
# MDA-MB-435 melanoma = tested on: MDA-MB-435 melanoma
# SW-620 colon = tested on: SW-620 colon
# MCF7 breast = tested on: MCF7 breast
# HCT-116 colon = tested on: HCT-116 colon
# HCC-2998 colon = tested on: HCC-2998 colon
# KM12 colon = tested on: KM12 colon
Compound,growth (SR leukemia),growth (RPMI-8226 leukemia),growth (OVCAR-8 ovarian),growth (OVCAR-5 ovarian),growth (OVCAR-4 ovarian),growth (SK-OV-3 ovarian),growth (IGROV1 ovarian),growth (OVCAR-3 ovarian),growth (HS 578T breast),growth (NCI/ADR-RES ovarian),growth (T-47D breast),growth (BT-549 breast),growth (MDA-MB-435 melanoma),growth (SW-620 colon),growth (MCF7 breast),growth (HCT-116 colon),growth (HCC-2998 colon),growth (KM12 colon)
CCCSc1nc(Nc2ccc(/C(C)=N\NC(N)=S)cc2)c(C#N)c(-c2ccccc2)n1,57.1%,67.5%,56%,85.5%,58.7%,125%,86.9%,31.4%,62.5%,53.5%,63.4%,88.5%,87.5%,84.1%,47.9%,49%,89.5%,54.9%
C=CCOc1cccc(/C=C2\SC(=S)N(C3CC(=O)N(c4ccc(Br)cc4)C3=O)C2=O)c1 (stereo not drawn),93.7%,96.4%,99.9%,108%,109%,88%,103%,108%,106%,99.9%,95.9%,109%,109%,108%,90.7%,100%,115%,97.6%
C#CCOC(=O)[C@@H]1CCCN1CC#C,95.5%,71%,90.4%,103%,91.9%,97.6%,67.3%,87.3%,74.8%,85.7%,92.6%,95.2%,90.9%,96.7%,74.9%,81.6%,96.7%,91.5%
Cc1cc(C)n(C(=O)c2sc(=S)n(-c3ccccc3)c2N=Nc2c(N)n[nH]c2N)n1,86.4%,108%,101%,101%,115%,109%,99.8%,119%,113%,115%,117%,107%,104%,102%,96.7%,100%,110%,107%
C=CCn1c(SCC(=O)Nc2ccc(C(=O)/C=C/c3ccc(Br)cc3)cc2)nnc1-c1c[nH]c2ccccc12,70.3%,3.64% (active),81.2%,99.4%,74.7%,91.8%,76.4%,86.9%,89.9%,101%,60.7%,119%,94.7%,92.3%,22.8%,-60.7% (active),109%,89.3%
COc1cc(C2N=C(NNc3ccccc3)NC(C)=C2C(C)=O)ccc1O (stereo not drawn),57.7%,110%,94.2%,92.7%,93%,90.1%,69.9%,122%,108%,87.8%,83.9%,123%,92.5%,82.1%,88.7%,95.1%,98.9%,95.6%
C=C(C=O)[C@@H]1CC[C@]2(C)[C@H](CC=C3[C@H]4[C@@H](C)[C@H](C)CC[C@]4(C(=O)OC)CC[C@]32C)[C@@]1(C)CCC#N,0.262% (active),-11.9% (active),20.1%,2.05% (active),20.1%,69.7%,-2.63% (active),-58.2% (active),-14.4% (active),8.1% (active),22.4%,12%,-7.24% (active),0.12% (active),-20.1% (active),-57.8% (active),-48.8% (active),-4.32% (active)
CS(=O)(=O)Nc1cc(-c2ccc3ncc(C#N)c(NCc4ccccc4O)c3c2)cnc1Cl,6.89% (active),-21% (active),8.27% (active),21.7%,14.1%,-5.88% (active),-41.8% (active),3.31% (active),-17.9% (active),42.4%,13%,-10% (active),5.99% (active),9.16% (active),1.5% (active),2.58% (active),-1.75% (active),10%
COc1ccccc1C(=O)Nc1cccc2c1C(=O)C(=O)C=C2,58.2%,88.3%,102%,114%,74.8%,114%,79.2%,13.1%,102%,113%,98.8%,96.3%,96.8%,94.2%,81%,99%,122%,99.3%
N=c1c2cc(-c3ccccc3)oc2ncn1/N=C/c1ccc(Br)cc1,30.1%,92.4%,80.7%,49.3%,19.7%,101%,42.8%,-7.71% (active),79.1%,22.3%,79.6%,101%,61.6%,31%,65.6%,50.7%,100%,23.9%
N#Cc1cccc(CN2CCC3=C(C2)C(=O)N(Cc2ccc(Cl)cc2)C2=NCCCN23)c1,27.6%,18.7%,21.5%,38.7%,20.8%,35.9%,48.2%,23.3%,50.5%,13.4%,21.2%,64%,20.3%,36.1%,14.2%,22.5%,24.5%,38.8%
N/C(=N\C(N)=N\c1nc2ccccc2s1)c1cccc(F)c1,48.4% [5 µM],84.4% [5 µM],98.9% [5 µM],102% [5 µM],133% [5 µM],93.9% [5 µM],68.4% [5 µM],101% [5 µM],93.7% [5 µM],86.3% [5 µM],74.6% [5 µM],96.7% [5 µM],104% [5 µM],97.2% [5 µM],85.8% [5 µM],89.3% [5 µM],112% [5 µM],99.9% [5 µM]
Cc1ccc2c(c1)C13C(=C2Br)CCCN1C(=O)c1ccccc13 (stereo not drawn),47.2%,80.4%,99.5%,96.6%,91.8%,96.2%,88.5%,94.8%,94.3%,88.4%,86.8%,104%,54.8%,93.7%,74.3%,96.5%,113%,91.5%
Cc1nn(-c2ccccc2)c2ncnc(N/N=C/c3ccccc3O)c12,11.5%,20.4%,12.2%,35.9%,28.6%,10.4%,3.8% (active),29.4%,35.6%,3.15% (active),15.6%,25.6%,16.3%,26.2%,9.62% (active),20.9%,52%,16.7%
CCOC(=O)c1c(N)c(C#N)cn1-c1cc(OC)c(OC)c(OC)c1,105%,104%,102%,96%,107%,135%,105%,119%,99.5%,110%,112%,107%,103%,98.8%,91.1%,113%,115%,108%
O=C(Nc1ccc(Br)cc1)Nc1nc2ccc([N+](=O)[O-])cc2s1,-27.9% (active),-35% (active),8.82% (active),19.4%,-10.6% (active),-5.7% (active),21.8%,-5.56% (active),-3.63% (active),3.27% (active),-19% (active),-21.5% (active),-9.22% (active),3.15% (active),1.05% (active),2.73% (active),1.25% (active),0.616% (active)
